In the supplement of paper PMC6522484:
Where “and” joins values, the source holds several entries; their conditions need not be identical. Identical values can stand only once. ± gives the standard deviation of the averaged measurements.

Assays:
DLD1 [1] = test: cell viability (CellTiter-Glo) relative to plate median (fraction of plate median); higher = more viable cells; details: 5 µM; treatment time 24 h; reporter: 7TFP
Procedure, shortened: (§1)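 Luminescence, normalised well by well to the plate median, is tabulated as a mean of independent replicates. There were two replicates, run on colorectal cancer lines stably transduced with lentiviral TCF/Wnt firefly luciferase reporters and dosed with library compounds at a final 5 µM for 24 h. Readouts were firefly luciferase or CellTiterGlo on parallel plates.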

HCT116 = test: as above; details: 5 µM; treatment time 24 h; reporter: TCF4/Wnt
Procedure, shortened: as §1

SW480 [2] = test: as above; details: 5 µM; treatment time 24 h; reporter: 7TFP
Procedure, shortened: as §1

DLD1 [3] = test: TCF/Wnt firefly luciferase reporter signal relative to plate median (fraction of plate median); higher = higher Wnt reporter signal; details: 5 µM; treatment time 24 h; reporter: 7TFP
Procedure, shortened: as §1

SW480 [4] = test: as above; details: 5 µM; treatment time 24 h; reporter: 7TFP
Procedure, shortened: as §1

Compound	cell viability (DLD1 [1])	cell viability (HCT116)	cell viability (SW480 [2])	TCF/Wnt firefly luciferase reporter signal (DLD1 [3])	TCF/Wnt firefly luciferase reporter signal (SW480 [4])
Oc1cc(O)c2c(c1)O[C@H](c1ccc(O)c(O)c1)[C@H](O)C2	0.953 and 0.936	1.03 and 0.956	1.01 and 1.06	0.934 and 1.07	0.985 and 1.08
CCCCC1C(=O)N(c2ccccc2)N(c2ccc(O)cc2)C1=O (stereo not given)	0.923 ± 0.015	0.873 ± 0.038	0.898 ± 0.028	1.21 ± 0.057	1.02 ± 0.05
CN1CCCN=C1COC(=O)C(O)(c1ccccc1)C1CCCCC1 (stereo not given)	1 ± 0.15	1.15 ± 0.12	1.05 ± 0.042	1.08 ± 0.042	1.065 ± 0.0071
O=C(O)CCCN1C(=O)c2cccc3cccc(c23)C1=O	0.994 ± 0.08	1.04 ± 0.035	0.995 ± 0.05	0.96 ± 0.011	0.957 ± 0.047
C[n+]1c2cc(N)ccc2cc2ccc(N)cc21	1.05 ± 0.014	0.951 ± 0.084	1.08 ± 0.042	1.4 ± 0.27	1.01 ± 0.08
COc1ccc(-c2coc3cc(O)cc(O)c3c2=O)cc1	1.01 ± 0.065	0.888 ± 0.016	1.01 ± 0.044	0.985 ± 0.16	1.05 ± 0.064
O=C(O)c1cccnc1C(=O)O	1.07 ± 0.021	1.095 ± 0.0071	1.03 ± 0.014	1.04 ± 0.15	1.1 ± 0.085
CC(=O)O[C@H]1C[C@@H](OC(C)=O)C(C)(C)[C@@H]2C[C@@H](OC(C)=O)[C@]3(C)[C@H](CC[C@@]4(C)[C@H](c5ccoc5)OC(=O)[C@H]5O[C@@]534)[C@@]12C	1.11 ± 0.14	1.18 ± 0.028	1.15 ± 0.042	1.07 ± 0.12	1.04 ± 0.021
COc1ccc2c(C)cc(=O)oc2c1	0.974 ± 0.027	0.962 ± 0.022	0.939 ± 0.0071	0.803 ± 0.14	0.869 ± 0.099
CNCc1ccccc1	1.03 ± 0.014	1.125 ± 0.0071	1.03 ± 0.021	1.03 ± 0.067	1.045 ± 0.0071
C=C1CC[C@H](O)C/C1=C/C=C1\CCC[C@]2(C)[C@@H]([C@H](C)CCCC(C)C)CC[C@@H]12	1.025 ± 0.0071	0.969 ± 0.044	0.97 ± 0.057	0.84 ± 0.04	0.882 ± 0.054
CCCCCNC(=N)N/N=C/c1c[nH]c2ccc(OC)cc12	0.877 ± 0.1	0.964 ± 0.031	1.045 ± 0.0071	1.1 ± 0.028	1.045 ± 0.0071
CCOC(=O)c1c(C)cc(OC)cc1O	0.947 ± 0.033	0.908 ± 0.03	0.954 ± 0.066	0.874 ± 0.021	1.04 ± 0.064
C=CC[C@@H]1/C=C(\C)C[C@H](C)C[C@H](OC)[C@H]2O[C@@](O)(C(=O)C(=O)N3CCCC[C@H]3C(=O)O[C@H](/C(C)=C/[C@@H]3CC[C@@H](O)[C@H](OC)C3)[C@H](C)[C@@H](O)CC1=O)[C@H](C)C[C@@H]2OC	1.02 ± 0.22	1.05 ± 0.014	1.1 ± 0.021	1.08 ± 0.042	0.98 ± 0.0057
